# A selection: hits, their analogues and other compounds. The true share with any hit is near 2.3%.
# M1 ag: activates human CHRM1 receptor | activation, % at 3 µM | 360,000 tested, 0.33% active | CHO-K1 hM1, Fluo-8 calcium fluorescence, agonist mode; 0% DMSO, 100% acetylcholine EC100;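 active = activation above the run's mean compound activation plus 3 SD, cut at about 16% in these data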;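 note: peak over basal fluorescence ratio within a 140 s kinetic read after compound addition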
# Target sequence (P11229 whole entry, looked up): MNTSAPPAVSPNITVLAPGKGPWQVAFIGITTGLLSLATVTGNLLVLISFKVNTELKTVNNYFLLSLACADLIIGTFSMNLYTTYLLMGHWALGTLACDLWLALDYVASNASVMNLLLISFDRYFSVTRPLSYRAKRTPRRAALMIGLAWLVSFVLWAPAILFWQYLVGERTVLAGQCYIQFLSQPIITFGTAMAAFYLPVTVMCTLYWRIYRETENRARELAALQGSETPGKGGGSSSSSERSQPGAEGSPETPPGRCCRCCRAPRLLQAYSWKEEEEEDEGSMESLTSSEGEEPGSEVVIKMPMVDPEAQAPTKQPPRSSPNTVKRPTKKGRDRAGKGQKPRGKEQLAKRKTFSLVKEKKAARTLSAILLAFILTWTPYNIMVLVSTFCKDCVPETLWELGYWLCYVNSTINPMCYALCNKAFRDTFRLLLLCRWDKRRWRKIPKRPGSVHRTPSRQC
# CHO-K1 Ca PAM: M1 PAM counterscreen hit in parental CHO-K1 cells; ATP EC20, Fluo-8 calcium fluorescence; 0% at ATP EC20, 100% at ATP max; activation, % at 3 µM; 360,000 tested, 0.02% active;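 active = activation above the run cutoff, the mean activation of all test compounds plus 3 SD, cut at about 40% in these data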;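 note: peak over basal fluorescence ratio in a 140 s read after ATP addition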
# M1 PAM: potentiates human M1 receptor response to acetylcholine. P11229. CHO-K1 hM1, Fluo-8 calcium fluorescence, ACh EC20; 0% = ACh EC20, 100% = maximal ACh. activation, % at 3 µM. 360,000 tested, 0.088% active. AID 588819; in the data active = activation above about 19%, passing the limit was not always enough
# CHO-K1 Ca antag: nonselective inhibitor or artifact in parental CHO-K1 cells; 360,000 tested, 0.6% active; inhibition, % at 3 µM; ATP-induced calcium, Fluo-8 fluorescence;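 active = inhibition above a per-plate cutoff, the plate's mean sample inhibition plus 3 SD, cut at about 24% in these data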;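 note: 0% = DMSO plus EC80 ATP and 100% = DMSO alone without ATP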
# CHO-K1 Ca ag: counter-screen for M1 agonists: effect in parental CHO-K1 cells. Fluo-8 calcium fluorescence; scaled to maximal ATP response, vehicle zero. activation, % at 3 µM. 360,000 tested, 0.48% active. AID 602248; in the data active = activation above about 15%;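 note: untransfected CHO-K1 host cells lacking M1 receptor as counterscreen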
# CHRM1 antagonist: blocks human M1 muscarinic receptor. P11229. CHO-K1 hM1, Fluo-8 calcium fluorescence, ACh EC80 antagonist. inhibition, % at 3 µM. 360,000 tested, 1.3% active;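 active = percent inhibition above its own plate's cutoff, namely the mean of that plate's compound wells plus 3 SD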;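 note: peak over basal fluorescence ratio during 140 s after agonist addition; 0% = ACh EC80 plus DMSO and 100% = DMSO alone without agonist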
# Starred values were filed as active, the others as inactive; . = no result given; ! = not confirmed by another sample.
SMILES,M1 ag,CHO-K1 Ca PAM,M1 PAM,CHO-K1 Ca antag,CHO-K1 Ca ag,CHRM1 antagonist
Cc1cc(C(=O)COC(=O)c2ccc(O)cc2O)c(C)n1-c1ccc(OC(F)F)cc1,0.9,-24.0,-10.8,28.8*,2.6,27.1
Cn1c(SCC(N)=O)nnc1C1CCN(S(=O)(=O)c2ccccc2C(F)(F)F)CC1,-1.4,15.8,-5.4,-14.2,0.7,-6.1
OCC1(Cc2cccc(C(F)(F)F)c2)CCN(Cc2cc3ccccc3o2)CC1,-5.5,6.4,-3.6,-10.1,1.4,-0.2
CC(C)S(=O)(=O)NC(=O)C1(C)CCN1C(=O)Cc1ccccc1 (stereo not drawn),-1.8,-6.2,0.4,5.0,0.4,-4.4
CCC(Sc1nncn1C)C(=O)Nc1nnc(-c2ccccc2Cl)s1 (stereo not drawn),-7.6,14.0,3.8,-6.1,0.4,-12.3
C/C=C/c1cccc(-c2nc(C(=O)N3CCCCC3)cc3c2[C@@H](CCO)N(C(=O)NC(C)C)C3)c1,.,-1.1,.,-3.1,0.7,.
CC(O)(c1cccnc1)c1nc(-c2ccc(F)c(Cl)c2)cs1 (stereo not drawn),1.7,-12.4,-15.7,15.2,7.2,24.1
CC1CCC(C(C)C)C(OC(=O)Cn2c(-c3ccc(F)cc3)[n+](C)c3ccccc32)C1 (stereo not drawn),-10.6,-9.3,-26.2,22.8,0.9,51.3*
CCN(CC)CCNC(=O)c1ccc(NC(=O)c2ccccc2-c2ccc(C(F)(F)F)cc2)cc1,-10.8,10.3,-31.0,-7.2,4.0,101.1*
COC1=CC(=NCl)C=CC1=NCl,-2.2,6.0,-0.2,1.3,0.7,-1.3
CN(C(=O)c1ccc2c(c1)SC1=NS(=O)(=O)CCN12)C(c1ccccc1)c1ccccc1,-8.0,5.0,-20.8,2.7,4.2,41.0*
CN(C)c1ccc(/C=C/c2ccc3c4ccccc4ccc3[n+]2-c2ccccc2)cc1,2.4,-12.8,-25.5,40.7*,15.7*,64.5*
N#CCC(=O)Nc1ccc(C(=O)Nc2cccc(S(=O)(=O)N3CCCC3)c2)cc1,-8.8,12.2,-8.2,-5.5,0.4,5.6
C[C@@H]1CN(C2CCN(Cc3nc(C(c4ccccc4)c4ccccc4)no3)CC2)C[C@H](C)O1,-12.9,11.4,-20.6,-3.1,-0.2,0.5
O=C(c1ccccc1)c1ccc(OCCCN2CCCCC2)cc1,-6.1,10.7,-21.4,-6.1,0.3,34.0*
Cc1ccc(COc2ccsc2C(=O)O)cc1,-7.0,17.7,12.6,0.3,15.1*,-9.0
Cc1c(NC(=S)NC(=O)Cc2ccccc2)cccc1C(=O)O,-3.5,10.0,6.9,-3.5,0.2,-11.8
CCN=c1sc(C(=O)NCCc2ccccc2)cc(=O)n1CC,4.4,6.7,-3.6,14.8,6.1,30.2*
Cc1ccc2[nH]cc(CCNC(=O)C3CCCO3)c2c1 (stereo not drawn),-2.0,2.2,12.4,-7.3,0.9,-23.4
CC[C@H](C)Cc1cn([C@@H](CCCCNC(=O)OC(C)(C)C)C(=O)NCCCCCCCCCCC(=O)N2CCN(C(=O)OC(C)(C)C)CC2)nn1,-2.3,-6.1,-28.2,-0.9,5.4,47.8*
Cc1ccc(C)c(SCC(=O)N(C)C2CCS(=O)(=O)C2)c1 (stereo not drawn),-3.7,14.8,8.3,-9.2,0.4,-8.7
CC1(c2ccc(Cl)cc2)NC(=O)N(CC(=O)Nc2ccc3c(c2)OCO3)C1=O (stereo not drawn),19.5*,-10.6,-5.0,1.0,4.9,4.1
CCOC(=O)CN(C(=O)CNC(=O)c1ccco1)C(C(=O)NC1CCCC1)c1ccccc1OCC (stereo not drawn),-3.2,14.2,7.3,-0.7,1.6,-2.5
O=S(=O)(c1ccccc1)N1CCN(S(=O)(=O)c2ccccc2)C1,-2.9,-1.4,-1.7,1.0,0.9,2.2
CCN(CC)CCNC(=O)c1ccc(NC(=O)c2cn(-c3ccc(F)cc3)nc2-c2cccc(OC)c2)cc1,-11.3,13.6,-30.9,-11.5,1.3,99.3*
SMILES,M1 ag,CHO-K1 Ca PAM,M1 PAM,CHO-K1 Ca antag,CHO-K1 Ca ag,CHRM1 antagonist
COCCN(CC(=O)Nc1cccc(C)c1C)C(=O)c1cc(-c2cccs2)nn1-c1ccccc1,-3.4,-19.8,-11.4,2.5,4.2,17.9
COC(=O)c1[nH]c2ccccc2c1NC(=O)CN1CCCCCC1,-3.2,15.2,-1.0,-8.1,0.9,7.2
Cc1ccc(S(=O)(=O)NC(=O)NCc2ccccc2)cc1,-2.5,-8.5,-5.6,28.2*,-0.3,11.3
CCC[N+]1(CC#CC(O)(c2ccccc2)C2CCCCC2)CCCCC1 (stereo not drawn),-7.2,-4.5,-27.8,1.0,0.1,98.9*
COc1ccccc1-[n+]1c(C)cc(/C=C2\Sc3ccccc3N2C)cc1C,36.1*,-6.6,-24.4,51.5*,33.8*,82.8*
COC(=O)c1ccsc1NC(=O)CN1CCN(c2ccc(F)cc2)CC1,-1.6,13.2,1.0,-14.5,1.8,-22.9
COC(=O)CN(c1cc([N+](=O)[O-])ccc1OC)S(C)(=O)=O,-7.7,8.9,8.8,8.0,16.8*,-9.8
CC(=O)Nc1ccc(/C(C)=N/Nc2nc(Nc3cccc4ccccc34)nc(N3CCOCC3)n2)cc1,18.0*,10.9,2.9,10.2,12.5,10.8
Cc1ccc2c(c1)NC(=O)[C@@]1(C)[C@@H](c3ccccc3)[C@H]3COc4ccccc4[C@@H]3N1C2=O,-5.4,4.3,-6.7,-10.8,-0.2,4.9
CCN(CC)CCNC(=O)c1ccc(NC(=O)c2ccc3c(c2)CCC3)cc1,-9.5,15.6,-11.1,-15.6,2.4,14.2
CC1Sc2ccc(S(=O)(=O)N3CCC(C(=O)NCC(C)c4ccccc4)CC3)cc2NC1=O (stereo not drawn),1.4,-13.4,-16.8,5.5,15.5*,46.5*
CCCN1CCC(=O)N([C@H](CSc2ccccc2)c2ccccc2)CC1,-13.8,17.4,-20.3,-12.6,0.8,15.2
COc1cc(CN2CCC(Oc3cc(C(=O)NC4CC4)ccc3OC)CC2)cc(OC)c1,-4.0,18.3,10.7,-8.8,0.4,-16.1
CN(C)[C@H]1CCN([C@H]2CS(=O)(=O)N[C@@H]2COCc2ccccc2)C1,-9.6,20.8,10.7,10.9,0.6,-12.6
CC1ON=C(c2ccccn2)N(Cc2ccc3c(c2)OCO3)C1=O (stereo not drawn),-4.2,9.4,-1.1,0.3,0.2,2.5
CCOC(=O)Nc1ccc2c(c1)N(C(=O)OCCN(C)C)c1ccccc1CC2,-12.4,13.8,-25.6,4.5,0.9,31.1*!
Cc1ccc(NC(=O)COC(=O)CCCC2=NS(=O)(=O)c3ccccc3N2)cc1C,-7.1,-17.6,2.3,-8.4,0.0,-6.2
Cn1c(N)c(-c2ccccc2)c2ccc([N+](=O)[O-])cc2c1=O,61.5*,-6.1,-23.7,-4.9,15.5*,42.4*
COc1ccc(NS(=O)(=O)c2cc3c(cc2C)N(C)CCO3)cc1,1.0,-4.8,-13.9,9.4,6.7,31.7*
